Source: PubChem BioAssay (several laboratories)
Cardio protect: protects H9c2 cardiomyocytes from peroxide injury | H2O2 injury protection, ATPLite, 2 h | protection from H2O2 cell death, % at 20 µM | 0.63% of 360,000 active;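 active means compounds giving at least 50% protection of heart cells from peroxide-induced death in the single-dose screen, raw or plate-pattern-corrected value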
PfM18AAP inh: blocks P. falciparum M18 aspartyl aminopeptidase; inhibition, % at 7.35 µM; 1.2% of 290,000 active; recombinant PfM18AAP, H-Glu-NHMec fluorogenic cleavage;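 active means inhibition above the campaign mean inhibition over all tested compounds plus 3 SD, cut at about 28% in these data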
PHOSPHO1 inh: PHOSPHO1 (human) inhibition; inhibition, % at 13.3 µM; recombinant PHOSPHO1, absorbance phosphatase assay; 1.1% of 290,000 active; AID 1565; in the data active means inhibition above about 60%
Target sequence (Q8TCT1 whole entry, looked up): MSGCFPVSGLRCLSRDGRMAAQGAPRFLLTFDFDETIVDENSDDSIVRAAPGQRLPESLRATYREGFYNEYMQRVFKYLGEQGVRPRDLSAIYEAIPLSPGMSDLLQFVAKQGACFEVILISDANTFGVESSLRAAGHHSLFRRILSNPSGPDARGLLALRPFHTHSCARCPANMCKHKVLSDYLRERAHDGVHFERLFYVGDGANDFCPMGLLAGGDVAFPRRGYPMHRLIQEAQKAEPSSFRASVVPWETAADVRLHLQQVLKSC
ALR inh: inhibitors of human sulfhydryl oxidase ALR; P55789; 3.8% of 290,000 active; purified ALR, DTT oxidation, H2O2 HRP-luminol luminescence; AID 485317; inhibition, % (concentration not given with the values);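 active means mean replicate inhibition above about 79%, with every replicate also reaching it, limit read from the data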
Target sequence (P55789 whole entry, looked up): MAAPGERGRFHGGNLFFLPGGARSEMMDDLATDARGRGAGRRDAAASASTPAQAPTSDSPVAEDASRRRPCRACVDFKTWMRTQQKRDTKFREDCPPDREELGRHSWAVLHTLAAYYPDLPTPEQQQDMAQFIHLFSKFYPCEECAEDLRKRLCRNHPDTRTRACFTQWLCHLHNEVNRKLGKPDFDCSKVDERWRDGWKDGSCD
PfG6PD inh: PfG6PD (Plasmodium falciparum) enzyme inhibition; PfGluPho enzyme, NADPH resazurin-diaphorase fluorescence; inhibition, % at 20 µM; 0.78% of 350,000 active;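 active means inhibition reaching at least a set limit at 20 µM in the primary screen, cut at about 59% in these data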
Hits are given with their value; – = inactive; · = not tested or not shown. A selection: hits, their analogues and other compounds. The true share with any hit is near 5.6%.

SMILES	Cardio protect	PfM18AAP inh	PHOSPHO1 inh	ALR inh	PfG6PD inh
Cc1ccc(C2Nc3ccccc3NC3=C2C(=O)OC(C)C3)cc1 (stereo not given)	–	–	–	99	–
CC(C)S(=O)(=O)C1=NSC2=NC(=O)/C(=C\c3ccc(-c4ccccc4)o3)C(=N)N21	–	–	–	–	–
CCCn1c(NCc2ccc3c(c2)OCO3)nc2ccccc21	–	–	–	96	–
CC1(C(=O)CSc2nc3ccccc3s2)CCC(=O)O1 (stereo not given)	–	–	–	99	–
Cc1nc(-c2ccccc2)sc1-c1n[nH]c(=S)n1C	–	–	–	92.0	–
CCCOn1c(OCC(C)C)nc2ccccc2c1=O	–	–	–	–	–
CSc1sccc1/C=C(/C#N)C(=O)c1ccco1	–	31.2	–	–	–
Cc1ccc(NC(=O)COc2ccccc2C(=O)NCc2ccccc2)cc1	–	·	·	–	–
Cc1ccc(C(=O)Nc2ccc(Oc3ccc(C(=O)O)c(C(=O)O)c3)cc2)cc1C	–	–	–	98.2	–
O=C(Nc1cccc2ccccc12)N1CCN(c2ncccn2)CC1	–	–	–	–	–
Cn1c(=O)c(S(=O)C2CCCCC2)c(O)c2ccccc21 (stereo not given)	–	·	·	–	–
CC(=O)Nc1ccc(C2Nc3cc(C)c(C)cc3NC3=C2C(=O)CC(C)(C)C3)cc1 (stereo not given)	–	–	–	–	–
CC(C)Cn1c(Cc2ccccc2)n[nH]c1=S	–	–	–	92	–
O=C(Nc1ccc(Cc2ccc(NC(=O)C3CC3)c(O)c2)cc1O)C1CC1	–	–	–	–	–
O=c1cc(CN2CCN(c3ccc(Cl)c(Cl)c3)CC2)c2ccccc2o1	–	·	·	·	·
CCOc1cc(/C=N/n2c(COc3ccccc3)n[nH]c2=S)ccc1O	–	–	–	–	–
O=C(NCC1CCCO1)c1ccccc1NS(=O)(=O)c1cc([N+](=O)[O-])ccc1Cl (stereo not given)	–	·	·	·	–
O=C(Nc1ccc2nc(-c3cccnc3)[nH]c2c1)c1ccccc1F	–	–	–	–	–
CN(C(=O)C1Cc2c(-c3ccc(Cl)cc3)ccnc2O1)c1ccccc1 (stereo not given)	–	·	·	·	·
Cc1ccc(N2CCN(S(=O)(=O)c3ccc(C)cc3)CC2)cc1	–	–	–	–	–
Cc1ccc2sc(=O)[nH]c2c1	–	–	–	–	–
Cc1c(Cl)cccc1S(=O)(=O)Nc1ccnn1C	–	–	–	–	–
C=CCN(c1ccccc1)S(=O)(=O)c1cccc(C(=O)Nc2ncccc2O)c1	–	·	·	–	–
C=CCNC(=O)c1ccccc1S(=O)c1ccccc1C#N (stereo not given)	–	–	–	99	–
N#CC1=C(N)N(c2ccccc2)C2=C(C(=O)CCC2)C1c1cccs1 (stereo not given)	–	29.1	–	–	–
SMILES	Cardio protect	PfM18AAP inh	PHOSPHO1 inh	ALR inh	PfG6PD inh
O=[N+]([O-])c1ccc2[nH]c(=S)[nH]c2c1	–	·	·	·	–
CCC(C(=O)Nc1ccc(C(=O)Nc2ccccc2C(=O)O)cc1)c1ccccc1 (stereo not given)	–	–	–	79	–
Cn1c(-c2ccccc2)n[nH]c1=S	–	–	–	92.6	–
CCOC(=O)Nc1cccc(Nc2ccccc2)c1	–	–	–	99.0	–
CCn1c(C)nc2cc(C(=O)NNC(=O)Nc3cccc(Cl)c3)ccc21	–	31	–	–	–
O=C(C1CCC(=O)N1Cc1cccnc1)N1CCN(c2ccc(F)cc2)CC1 (stereo not given)	–	–	–	–	–
CCCCn1cnc2cc(NCc3cccc(OC)c3O)ccc21	–	–	–	–	–
Cc1cc(C(=O)NNC(=O)CCCOc2ccccc2)c(C)o1	–	·	·	–	–
Cc1ncsc1CCC(=O)N1CCCC(Nc2ccc(C(C)C)cc2)C1 (stereo not given)	–	–	–	85.9	–
O=C(CCn1cnnn1)N1CCCC(Nc2ccc(F)cc2)C1 (stereo not given)	–	–	–	98	–
COc1ccc(N2CCN(CCNC(=O)CCC(=O)NNc3nc4ccccc4c4nc(C)nn34)CC2)cc1	–	–	–	95.8	–
CCn1c(CC(=O)Nc2ccc(C)cc2)nnc1SCC(=O)N1CCN(c2ccccc2)CC1	–	–	–	89	–
OCCN1CCN(CC/C=C2/c3ccccc3Sc3ccc(C(F)(F)F)cc32)CC1	–	·	·	–	–
O=C(NCCc1ccc(F)cc1)C(=O)Nc1cc2c3c(c1)CC(=O)N3CCC2	53	·	·	–	–
CCN1CCN(C(=O)Nc2ccc(Cc3ccc(NC(=O)N4CCN(CC)CC4)cc3)cc2)CC1	–	–	–	99	–
CCN(CC)c1ccc(CNc2nc3ccccc3n2C)cc1	–	–	–	98	–
CC(=O)Nc1cc(Br)ccc1O	–	–	–	–	–
COc1cccc(-c2nc(CS(=O)(=O)CC(=O)NCCN3CCOCC3)c(C)o2)c1	–	–	–	99.0	–
CCCCn1nnnc1NCc1ccc(N(CC)CC)cc1	–	31	–	99	–
Cc1nc(NC(=O)CSc2ccc(-c3nc4ccccc4[nH]3)cn2)sc1C	–	–	–	99	–
O=C1CCCCN1CC(=O)N1CCCC(Nc2ccc(F)c(F)c2)C1 (stereo not given)	–	–	–	–	–
CC(C)=C(NC(=O)c1ccccc1)C(=O)NCCc1nc2ccccc2[nH]1	–	–	64	–	–
CCCN(CCC)Cc1cc(=O)oc2ccc3ccccc3c12	–	·	·	·	·
Cc1ccccc1S(=O)(=O)NC(=O)C1(C)CCN1C(=O)Cc1cccs1 (stereo not given)	–	·	·	·	·
S=C(N/N=C/c1ccc(Br)cc1)N1CCCCC1	–	–	–	–	–
SMILES	Cardio protect	PfM18AAP inh	PHOSPHO1 inh	ALR inh	PfG6PD inh
CCC(C)(C)NC(=O)/C=C/c1ccccc1[N+](=O)[O-]	–	–	–	95	–
Cc1cccc(NC(=S)NNC(=O)c2nn(C)cc2Cl)c1	–	–	–	89	–
COc1cc(C(=O)n2nc(C)cc2C)ccc1O	–	–	–	95	–
COc1cccc(CC2(CO)CCN(Cc3cccn3-c3cccnc3)CC2)c1	–	–	–	–	–
CC(=O)Nc1c(O)nc(SCC(=O)Nc2sc3c(c2C#N)CCCCCC3)[nH]c1=O	–	–	–	98.0	–
O=C(NC1=NCCS1)c1cc(-c2ccc(-c3ccccc3)cc2)nc2ccccc12	–	–	–	–	–
Cc1sc2nc(N)sc2c1C	–	–	90	–	–
CCn1c(C)nc2cc(C(=O)NNS(=O)(=O)c3cc(Br)ccc3Br)ccc21	–	–	–	–	–
COC1OC(O)C(NC(=O)C(F)(F)F)CC1O (stereo not given)	–	·	·	·	–
Cc1cc(C(=O)CSc2n[nH]c(N)n2)c(C)n1C1CC1	–	–	96	–	–
COc1ccccc1-c1nnc(SCCN2CCOCC2)n1-c1ccc(C)cc1	–	–	69	–	–
CCCn1c(SCC(=O)N(C2CCCCC2)C2CCS(=O)(=O)C2)n[nH]c1=O (stereo not given)	–	·	·	·	–
COc1ccc(S(=O)(=O)Nc2cc3c4c(c2)CC(=O)N4CCC3)cc1OC	–	·	·	·	–
O=C1CSCc2nc3ccccc3n21	–	·	·	·	–
